The whole screen tested about 290,000 compounds, of which about 2,700 (0.93%) were called active. The rule behind the calls is not given here. The entries come from a sample that favours actives as a whole.
Target: Eukaryotic translation initiation factor 4H (Homo sapiens) (UniProt Q15056)
Test: human eIF4H binding inhibitors, primary screen, translation initiation inhibitor project, biochemical, uHTS, fluorescence polarization (AID 2012);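 note: calls also rest on retests at 20 µM and on dose response follow-up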
Conditions: eIF4H fluorescence polarization binding assay, stronger effect = higher value

Compound	inhibition (at 35 µM)	inhibition (confirmation average, at 20 µM) [%]
O=C1NC(=O)N(c2ccccc2)C(=O)/C1=C/c1ccc([N+](=O)[O-])s1	70.5% (inactive)	22.6
O=[N+]([O-])c1cnc2ccc3ccccc3c2c1	1.5% (inactive)	–
O=C1NC(=O)N(CCc2ccc(F)cc2)C(=O)/C1=C/C=C/c1ccccc1	4.2% (inactive)	–
Cc1cc(/C=C2/C(=O)NC(=O)N(Cc3ccco3)C2=O)c(C)n1-c1ccc(C(=O)O)cc1	84% (inactive)	42.8
CN(C)C(=O)Oc1ccc2c(c1)O/C(=C\c1ccccc1)C2=O	-7% (inactive)	–
CCCCC(=O)N/N=C/c1c(O)n(-c2ccccc2)c(=O)[nH]c1=O	12.9% (inactive)	–
CCC(=NCCc1ccccc1)c1c(O)n(C2CCCCC2)c(=O)[nH]c1=O	-8% (inactive)	–
CCN1C(=O)C(=Cc2c(C)n(CC(=O)NCC3CCCO3)c3ccccc23)C(=O)N(CC)C1=S (centres undefined)	48.5% (inactive)	–
COc1ccc(N=Cc2c(O)n(C)c(=O)[nH]c2=O)cc1	35.4% (inactive)	–
O=c1[nH]c(=O)n(CCc2ccc(F)cc2)c(O)c1/C=N/N1CCCCC1	-3.1% (inactive)	–
O=C1NC(=O)N(Cc2ccco2)C(=O)/C1=C\c1cccn1CCOc1ccccc1	49.4% (inactive)	–
O=c1c2ccccc2nc(/C=C/c2ccc(F)cc2)n1-c1ccccc1O	18.9% (inactive)	–
O=c1[nH]c(=O)n(Cc2ccccc2)c(O)c1/C=N/Nc1c(F)c(F)c(F)c(F)c1F	92.3% (active)	–
CCN1CCN(Cc2cc(OC)c3c(c2)OCO3)CC1	10.2% (inactive)	–
CCN(CC)C(=O)c1ccc(NC(=O)c2sccc2-c2ccccc2)cc1	-5.8% (inactive)	–
O=C(O)COc1ccccc1/C=C1\C(=O)NC(=O)N(CCC2=CCCCC2)C1=O	94% (active)	–
COc1cccc(C(=O)N2C[C@H]3C[C@@H](C2)c2cccc(=O)n2C3)c1	18.7% (inactive)	–
CCC(=NCc1ccco1)c1c(O)n(Cc2ccccc2)c(=O)[nH]c1=O	67.3% (active)	73.8
CN(C)c1ccc(/C=C2\CC3C4CC=C5CC(O)CCC5(C)C4CCC3(C)C2=O)cc1 (centres undefined)	3.9% (active)	87.3
CCCCn1c(O)c(C(CC)=NCc2ccco2)c(=O)[nH]c1=O	9.5% (inactive)	–
COc1ccc2[nH]c3c(c2c1)CCN[C@H]3C	-4.1% (inactive)	–
CC/C(=N\NC(=O)c1ccccc1O)c1c(O)n(Cc2ccccc2)c(=O)[nH]c1=O	43.2% (inactive)	–
CC1CCC(N(C)C2CCN(C)CC2)CC1 (centres undefined)	-3.9% (inactive)	–
O=C(Cc1ccc(Cl)cc1)NCCN1CCN(C(=O)Cc2ccc(Cl)cc2)CC1	-0.4% (inactive)	–
COc1cccc(OC)c1C(=O)NC(=S)N1C[C@H]2C[C@H](C1)c1cccc(=O)n1C2	-6.5% (inactive)	–

Compound	inhibition (at 35 µM)	inhibition (confirmation average, at 20 µM) [%]
O=C(N/N=C/c1c(O)n(C2CC2)c(=S)[nH]c1=O)c1ccccc1	10.1% (inactive)	–
O=c1[nH]c(=O)n(CCc2ccccc2)c(O)c1/C=N/N1CCOCC1	3.3% (inactive)	–
CN(c1ccccc1)c1ccc([N+](=O)[O-])c2nonc12	9.8% (inactive)	–
Cc1cccc(N2C(=O)NC(=O)/C(=C\c3cnn(-c4ccccc4)c3)C2=O)c1	-2.6% (inactive)	–
COc1ccc(CNCCc2ccc3c(c2)OCO3)c(OC)c1OC	18.8% (inactive)	–
Cc1ccc(C2CN(C)CC2C(=O)c2ccc(F)cc2)cc1 (centres undefined)	-1.4% (inactive)	–
CC1(C)Cc2c(C#N)c(N3CCNCC3)nc(-c3ccco3)c2CS1	84.6% (active)	77.5
Cc1ccc(S(=O)(=O)N(C)c2ccc(C(=O)NCC3(N(C)C)CCCCC3)cc2)cc1	0.5% (inactive)	–
CCCCC(=O)N/N=C/c1c(O)n(CCC2=CCCCC2)c(=O)[nH]c1=O	26.1% (inactive)	–
c1ccc(CCNC2CCCCCC2)cc1	11% (inactive)	–
COc1ccc(CN2C(=O)NC(=O)/C(=C\c3ccc(OC)c(OC)c3OC)C2=O)cc1	9% (active)	60.4
C=CCN1C(=O)NC(=O)/C(=C/c2ccc(OCC(=O)Nc3ccc(C)cc3)cc2)C1=O	-6.2% (inactive)	–
Oc1cc2c(cc1CN1CCN(c3ccccc3)CC1)OCO2	-8.2% (inactive)	–
CN1CCC(OC(=O)c2cccc(F)c2)CC1	-5.1% (inactive)	–
CC(=O)Nc1ccc(C(=O)C(Cc2ccccc2)N(C)C)cc1 (centres undefined)	-9.3% (inactive)	–
CCCCn1c(=O)c(C(=O)Nc2ccccc2Cl)c(O)c2ccccc21	-6% (inactive)	–
CN(C)S(=O)(=O)c1cc(C(=O)N2CCC(C(=O)O)(c3ccccc3)CC2)ccc1Cl	-1.5% (inactive)	–
Cc1nc2ccccc2c(=O)n1-c1ccc(Cl)cc1Cl	1.9% (inactive)	–
O=C(N/N=C/c1c(O)n(Cc2ccccc2)c(=O)[nH]c1=O)c1ccccc1	74.3% (active)	67.6
Cc1cccc(NC(=O)N2CC3CC(C2)c2cccc(=O)n2C3)c1 (centres undefined)	-1.5% (inactive)	–
COc1ccc(N2C(=O)/C(=C/c3ccco3)C(=O)NC2=S)cc1	74.6% (active)	76.5
CC(=O)c1c(O)n(C2CCCCCC2)c(=O)[nH]c1=O	82% (active)	–
COc1cccc(N2C(=O)NC(=O)/C(=C\c3ccc([N+](=O)[O-])s3)C2=O)c1	73.8% (active)	101
CC(=NCC1CCCO1)c1c(O)n(-c2ccccc2)c(=O)[nH]c1=O (centres undefined)	-5.3% (inactive)	–
COc1ccc(CNCCc2c[nH]c3ccccc23)cc1OC	-0.9% (inactive)	–

Source: PubChem BioAssay AID2012 (Sanford-Burnham Center for Chemical Genomics, 2009)
